# Several values for one entry are separate records, joined by “and”; a condition that tells them apart may be missing. Identical values can stand only once. Hit rate of the full screen: of about 330,000 compounds, about 5,800 (1.8%) were called active. The sample holds actives, similar compounds and a random draw of the others, so the mix is not that of the screen. Rule as the data show it: active = inhibition mostly above about 38% (no sharp cut-off); inactive = mostly below about 40%. Some structures have more than one record in an assay (separate samples or runs), and their calls can disagree.
# Biological target: Orexin/Hypocretin receptor type 1 (Homo sapiens) (UniProt O43613)
# Experiment: blocks the human orexin 1 receptor (AID 485270);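 also: 0% = agonist challenge alone and 100% = reference antagonist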
# Details: OX1R-expressing cells, FRET antagonist read-out; at 6.6 µM; stronger effect = higher value
# Chain of Orexin/Hypocretin receptor type 1 (Homo sapiens) (O43613 whole entry, looked up): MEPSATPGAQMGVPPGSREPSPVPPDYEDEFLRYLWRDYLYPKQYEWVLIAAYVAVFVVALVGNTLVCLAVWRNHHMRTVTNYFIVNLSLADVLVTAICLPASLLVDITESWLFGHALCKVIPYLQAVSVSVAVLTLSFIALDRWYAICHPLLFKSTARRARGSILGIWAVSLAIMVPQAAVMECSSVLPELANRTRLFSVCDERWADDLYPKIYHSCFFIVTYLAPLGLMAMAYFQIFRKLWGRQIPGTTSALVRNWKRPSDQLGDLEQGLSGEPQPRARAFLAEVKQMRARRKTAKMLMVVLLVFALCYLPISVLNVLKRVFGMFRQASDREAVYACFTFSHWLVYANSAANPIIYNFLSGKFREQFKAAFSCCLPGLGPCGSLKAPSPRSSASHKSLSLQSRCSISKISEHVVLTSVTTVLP
row,SMILES,inhibition
1,O=C(NC(=S)Nc1ccc(Br)cc1F)C1CCCCC1,4.65% (inactive)
2,Cc1ccc(C)c(NC(=O)CN(C)C(=O)COc2ccc3ccccc3c2)c1,19.9% (inactive)
3,Cc1c(C(=O)Nc2cccc(S(=O)(=O)N3CCOCC3)c2)oc2ccccc12,24.2% (inactive)
4,COc1ccc(S(=O)(=O)N(C)C[C@@H]2Oc3ccc(NC(=O)Nc4c(C)noc4C)cc3C(=O)N([C@H](C)CO)C[C@@H]2C)cc1,5.98% (inactive)
5,Cc1ccc(-n2nc3ccc(NC(=O)/C=C/c4ccco4)cc3n2)cc1C,21.4% (inactive)
6,Cc1nn(C)cc1/C=N/NC(=O)c1sc2ccccc2c1Cl,72.5% (active)
7,COc1ccc(CNC(=O)c2cc3c(=O)n4ccccc4nc3n(CC3CCCO3)c2=N)cc1 (stereo unspecified),54.9% (active)
8,COc1ccc(/C=C2\SC(=O)N(CCC(=O)NC3CCS(=O)(=O)C3)C2=O)cc1 (stereo unspecified),49.4% (active)
9,Cc1ccc(C(=O)NNC(=O)CSc2nnc3ccccn23)cc1,0.4% (inactive)
10,COc1ccc(C(=O)NC2CCCc3c2cnn3-c2cccc(C)c2C)c(OC)n1 (stereo unspecified),38.4% (inactive)
11,COC(=O)CSc1snnc1-c1ccc(Cl)c(Cl)c1,33.7% (inactive)
12,COCCCNC(=S)NC(=O)c1ccccc1,6.25% (inactive)
13,COc1cc(Cl)c(C)cc1NC(=O)CSc1nnc(-c2cccnc2)n1Cc1ccco1,15.5% (inactive)
14,O=C(CC(O)(C(F)(F)F)C(F)(F)F)Nc1ccc(Cl)c(Cl)c1,68.7% (active)
15,CC[C@]12c3[nH]c4ccc(OC)cc4c3CCN1C(=O)C(CC(=O)NCc1ccco1)C[C@@H]2C(=O)N1CCN(C(=O)C2CC2)CC1 (stereo partly specified),6.49% (inactive)
16,C/C=C/c1ccc(OCC(=O)NNC(=O)CN(C)S(=O)(=O)c2ccc(C)cc2)c(OC)c1,0.57% (inactive)
17,CC(=O)NC(=S)Nc1ccc(NC(=S)NC(=O)c2ccc([N+](=O)[O-])cc2)cc1,8.98% (inactive)
18,O=C(CNC(=O)c1n[nH]c2ccccc12)Nc1cc(Cl)ccc1Cl,11.3% (inactive)
19,O=C(CNC(=O)c1ccco1)NNC(=O)c1ccc(Br)cc1,1.51% (inactive)
20,Cc1ccc(NC(=O)c2cc3ccccc3o2)cc1,4.2% (inactive)
21,Cc1occc1C(=O)Nc1cccc(S(=O)(=O)N2CCOCC2)c1,4.81% (inactive)
22,NCC(=O)c1cccc2ccc[n+]([O-])c12,10.5% (inactive)

row,SMILES,inhibition
1,N/C(=N\OC(=O)CCc1ccccc1)c1ccc(Cl)cc1,18.5% (inactive)
2,Cc1ccc(NC(=O)c2ccc(Cl)nc2)cc1S(=O)(=O)N1CCOCC1,5.02% (inactive)
3,COc1cc(C)ccc1OCC(=O)OCC(=O)c1ccc[nH]1,11.8% (inactive)
4,O=C1COc2ccc(C(=O)COC(=O)CCOc3ccccc3)cc2N1,4.75% (inactive)
5,CCC1C(=O)c2ccccc2N(C)C1=O (stereo unspecified),17.9% (inactive)
6,O=C(CCS(=O)(=O)c1cccc2nsnc12)N1CCN(c2ccccc2F)CC1,73% (active)
7,CCOc1ccc(N2CC(C(=O)NCc3ccccn3)CC2=O)cc1 (stereo unspecified),13.1% (inactive)
8,CN(C)C(=O)CCc1ccc2c3c([nH]c2c1)[C@]1(CCC2CCCC2)[C@@H](C(=O)N2CCOCC2)C[C@H](CC(=O)NCc2ccco2)C(=O)N1CC3,5.29% (inactive)
9,C[C@H](CO)N1C[C@H](C)[C@@H](CN(C)S(=O)(=O)c2ccc(F)cc2)Oc2c(NC(=O)Nc3ccccc3)cccc2C1=O,3.72% (inactive)
10,COc1ccccc1NS(=O)(=O)c1ccc(C)c(C(=O)NNC(=O)c2csc(N3CCOCC3)n2)c1,2.72% (inactive)
11,Cn1nnnc1SCC(=O)Nc1sccc1C(N)=O,-1.46% (inactive)
12,CC(=O)N/N=C/c1cc2c(cc1[N+](=O)[O-])OCO2,98.3% (active)
13,Cc1ccc(Br)c(NS(=O)(=O)c2cccc(C(=O)N3CCNC(=O)C3)c2)c1,3.06% (inactive)
14,O=C(O)C(NS(=O)(=O)c1cccc2nsnc12)c1ccccc1 (stereo unspecified),40.5% (inactive)
15,CC(=O)Oc1ccc(C(C)=O)c2c1OCCO2,88.7% (active)
16,CCN([C@H](CO)C(C)C)S(=O)(=O)c1ccccc1Br,8.87% (inactive)
17,CCOc1ccccc1NC(=O)c1cccnc1,13% (inactive)
18,O=C(Cn1c[n+](CC(=O)c2ccc([N+](=O)[O-])cc2)cn1)c1ccc([N+](=O)[O-])cc1,41% (active) and 49.5% (inactive)
19,O=C(CCCN1C(=O)c2cccc3cccc(c23)C1=O)N1CCN(Cc2ccc3c(c2)OCO3)CC1,52.3% (inactive)
20,COc1ccc(S(=O)(=O)Nc2ccccc2C(=O)N2CCCC2)cc1C,15.3% (inactive)
21,Cc1ccc(C(=O)Cn2cc([N+](=O)[O-])nc2C)cc1,16.2% (inactive)
22,CCN(C(=O)COC(=O)CCC(=O)c1cccs1)C1CCCCC1,3.19% (inactive)

row,SMILES,inhibition
1,Cc1ccc(C(=O)Nc2nnc(C3=COCCO3)o2)cc1C,9.95% (inactive)
2,COc1ccc(S(=O)(=O)N2CCN(c3cnccn3)CC2)cc1,16.4% (inactive)
3,Cc1ccc(-c2noc(CSc3nnnn3-c3ccccc3)n2)cc1,5.93% (inactive)
4,O=C(NCCN1C(=O)S/C(=C\c2cccnc2)C1=O)c1cccc(OC(F)F)c1,33.8% (inactive)
5,O=C(C1CCCN(S(=O)(=O)c2ccccc2)C1)N1CCN(c2ccc(F)cc2)CC1 (stereo unspecified),13.8% (inactive)
6,c1ccc2c(CCN3CCNC[C@H]3Cc3cccc4ccccc34)cccc2c1,3.65% (inactive)
7,COc1ccc(C(=O)c2c(C)oc3cc([N+](=O)[O-])c(O)c([N+](=O)[O-])c23)cc1,30.6% (inactive)
8,C=CCSc1nnc2c(n1)-c1cccc3cccc-2c13,56.6% (active)
9,O=C(Nc1ccccc1)O/N=C1\CCCCC1c1ccc([N+](=O)[O-])cc1[N+](=O)[O-] (stereo unspecified),28.9% (inactive)
10,Cc1ccccc1SCC(=O)OCC(=O)N1CC(=O)Nc2ccccc21,0.4% (inactive)
11,CC(=O)N1CCCc2cc(S(=O)(=O)N3CCCC(C(=O)N4CCN(c5cccc(Cl)c5)CC4)C3)ccc21 (stereo unspecified),39.7% (active)
12,CCC(=O)N(C)C(c1ccccc1Cl)c1nnnn1-c1c(C)cccc1C (stereo unspecified),74.2% (active)
13,CCn1nc(C(=O)NNS(=O)(=O)c2cc(/C=C/C(=O)O)cc(OC)c2OC)c2ccccc2c1=O,3.49% (inactive)
14,COc1ccc(-c2nc(CS(=O)CC(=O)NCc3ccccn3)c(C)o2)cc1 (stereo unspecified),1.65% (inactive)
15,Cc1ccc(C(=O)C[n+]2cc(-c3ccccc3)n3c2CCCCC3)cc1,9.82% (inactive) and 16.5% (inactive)
16,Cc1cc(NC(=O)CSc2nnc(-c3ccco3)n2N)no1,9.57% (inactive)
17,CCN1/C(=C\c2ccc3ccccc3[n+]2CC)Sc2cc(C)ccc21,69.9% (active)
18,COc1ccc(N2CCN(C(CNS(=O)(=O)c3ccc(C)cc3)c3ccccc3)CC2)cc1 (stereo unspecified),6.01% (inactive)
19,O=C(O[C@@H]1[C@H](Cc2ccccc2)NS(=O)(=O)[C@H]2C[C@@H]3C=C[C@]12O3)c1ccccc1Br,52.4% (active)
20,CN[C@H](C(=O)NC[C@H]1O[C@@H](n2cnc3c(N)ncnc32)[C@H](O)[C@@H]1O)[C@@H](C)OCc1ccccc1,5.21% (inactive)
21,Cc1nc(C)c(-c2nnc(-c3cccc(S(=O)(=O)N(C)C)c3)o2)cc1C(=O)NN,1.5% (inactive)
22,CS(=O)(=O)c1ccc(C(=O)NNC(=O)c2cccs2)cc1,1.62% (inactive)

row,SMILES,inhibition
1,Cc1cc(C)nc(NC(=O)Nc2ccccc2C(F)(F)F)n1,19.6% (inactive)
2,COc1ccc(NC(=O)N(C)C[C@H]2Oc3ccc(NC(=O)C4CC4)cc3C(=O)N([C@H](C)CO)C[C@@H]2C)cc1,9.29% (inactive)
3,Cc1ccc(F)cc1NC(=O)CSCc1c(C)noc1C,-1.27% (inactive)
4,O=C(OCC(=O)N1CCCCCC1)c1ccc(Br)c(S(=O)(=O)N2CCOCC2)c1,7.11% (inactive)
5,CCOC(=O)CSc1nc(C)cc2c1C(=O)OC2,5.73% (inactive)
6,O=C(COc1ccc([N+](=O)[O-])cc1Cl)Nc1ccc2[nH]c(=O)[nH]c2c1,9.15% (inactive)
7,CCN(CC)c1ccc(C(=O)c2cnc(/N=C/N(C)C)s2)cc1,66.5% (active)
8,O=C(COc1cccnc1[N+](=O)[O-])Nc1ccc(Cl)cc1F,9.99% (inactive)
9,CC[C@]12c3[nH]c4cc(CCC(=O)N(C)C)ccc4c3CCN1C(=O)[C@@H](CC(=O)NCCCn1ccnc1)C[C@@H]2C(=O)N1CCN(C(=O)C2CC2)CC1,10.3% (inactive)
10,O=S(=O)(Nc1ncnc2sccc12)c1cccc(F)c1,3.31% (inactive)
11,CC(=O)Oc1cccc(C(=O)Nc2ccccc2NC(=O)c2cccc(OC(C)=O)c2)c1,6.54% (inactive)
12,O=C(NCc1ccco1)C1CCCN(S(=O)(=O)c2cnc[nH]2)C1 (stereo unspecified),6.51% (inactive)
13,COc1ccc(C(=O)COC(=O)c2c(C)noc2C)cc1Cl,3.93% (inactive)
14,COc1ccccc1/C=C1\SC(=O)N(CCC(=O)N(C)C2CCS(=O)(=O)C2)C1=O (stereo unspecified),16.6% (inactive)
15,O=C(Nc1ccc(N2CCOCC2)cc1)c1cccc(S(=O)(=O)N2CCOCC2)c1,1.87% (inactive)
16,O=C(COC(=O)c1cccnc1Cl)Nc1ccc(S(=O)(=O)N2CCOCC2)cc1,7% (inactive)
17,Cc1ccc2nc3c(cc(C(=O)NCCc4ccccc4)c(=N)n3CC3CCCO3)c(=O)n2c1 (stereo unspecified),57.5% (active)
18,O=C(CC(n1cncn1)C(Cl)(Cl)Cl)c1ccc([N+](=O)[O-])cc1 (stereo unspecified),24.6% (inactive)
19,CN(CCO)S(=O)(=O)c1ccc2c(c1)C(=O)c1cc(S(=O)(=O)N(C)CCO)ccc1-2,57.6% (active)
20,CC(=O)c1c(C)[nH]c(C(=O)COC(=O)c2cccs2)c1C,15% (inactive)
